High-throughput results from PubChem.
Cycloheximide cs – affects cycloheximide protein synthesis inhibition readout, counter-screen; cell reporter, cycloheximide protein synthesis inhibition counterscreen; max response, %; 300,000 tested, 12% active; AID 2314; in the data active = max response mostly above about 13%, no sharp cut-off; inactive = mostly below about 14%; note: read at 38.3 µM for the half of the compounds with a filed dose; 0% is about no effect
Shiga inhibitor – inhibitors of Shiga toxin in Vero cells; Vero cells, Shiga toxin protein synthesis inhibition reporter; inhibition, % at 38.7 µM; 290,000 tested, 9.2% active; AID 2315; in the data active = inhibition mostly above about 28%, no sharp cut-off; inactive = mostly below about 43%; note: 0% is about no effect
MARV entry inh – blocks Marburg virus binding to or entry into cells; Marburg virus pseudotyped entry inhibition, cell reporter; Potency, µM (highest dose often 37.8 µM), inactives show at the highest dose activity change, negative = inhibition, hits mostly inhibitors; 300,000 tested, 1.8% active; AID 540276; calls by dose curve; tested in HEK293 cells; note: potency is the fitted concentration of half-maximal effect; % is set by controls: 0 for no effect and ±100 for the full control effect
Lassa entry inh – Lassa virus entry inhibition | Lassa virus pseudotype entry inhibition, cell reporter | Potency, µM (top dose mostly 37.9 µM), for the others: at the top dose activity change, negative = inhibition, most hits filed as inhibitors | 300,000 tested, 1.2% active | AID 540256; calls by dose curve; tested in HEK293 cells; note: potency is the fitted concentration of half-maximal effect; % is set by controls: 0 for no effect and ±100 for the full control effect; nearly all actives have a fitted effect of over 50% in size
Pf growth 96h – inhibits malaria parasite growth, 96 h | P. falciparum luciferase reporter growth, 96 h | Potency, µM (highest dose often 28.7 µM), without a hit: at the highest dose activity change, negative = inhibition, most hits filed as inhibitors | 320,000 tested, 6.9% active; note: potency is the fitted concentration of half-maximal effect; % is set by controls: 0 for no effect and ±100 for the full control effect
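P. falciparum expressing integrated firefly luciferase grown in erythrocytes (2% hematocrit, 0.05% parasitemia final) with compounds for 96 hours at 37 C, 5% CO2. Growth inhibition read as loss of luminescence after adding luciferase detection reagent.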
Pf growth 48h – inhibits P. falciparum growth in the first generation, 48 h; AID 504832; P. falciparum luciferase growth in erythrocytes, 48 h; 310,000 tested, 5.9% active; Potency, µM (series often up to 28.7 µM), without a hit: at the highest dose activity change, negative = inhibition, actives largely listed as inhibitors; note: potency is the fitted concentration of half-maximal effect; % is set by controls: 0 for no effect and ±100 for the full control effect
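In quantitative HTS format, infected erythrocytes bearing luciferase-reporter parasites were treated for a single generation at 37 C. Luminescence after adding detection reagent served as the growth measure.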
* hit, by the source's call; u = inconclusive; x = not tested or not shown; [ ] = another dose, or the depositor's remark. An excerpt weighted towards active compounds, which were near 19% of everything screened. Unless noted, calls come from the whole dose curve; as a rule, active = well fitted inhibition curve with a large enough effect; inconclusive = small, poorly fitted or top-dose-only effect, or another doubt; inactive = no such curve, though single readings can be large or run the other way.

SMILES	Cycloheximide cs	Shiga inhibitor	MARV entry inh	Lassa entry inh	Pf growth 96h	Pf growth 48h
COc1ccc(C2C(C#N)=C(C)NC(C)=C2C(=O)OC(C)C)c(OC)c1 (stereo not drawn)	10	-13	u	-2%[46.1 µM]	4.7µM*	7.4µM*
CCOc1ccc(Cc2nnc(SCC(=O)c3ccc(OC)cc3)o2)cc1	-1	-9	-24%	u	12µM*	-16%
CCC(=O)N(Cc1cc2c(C)ccc(C)c2[nH]c1=O)C1CCCCC1	-3	-5	4%	-13%	u	u
COCCCn1c(SCC(=O)NCc2ccccc2)nc2c(sc3ccccc32)c1=O	x	x	x	10%[46.1 µM]	x	x
O=S(=O)(c1cccs1)n1cccn1	-1	-8	u	-15%	x	12%
CCOC(=O)C1CCCN(c2nc3ccccc3nc2C(C#N)C(=O)OC(C)COC)C1 (stereo not drawn)	-6	9	-2%	u	u	u
O=C(CN1C(=O)COc2ccc(S(=O)(=O)N3CCCC3)cc21)NCc1ccccn1	-2	5	24%[46.1 µM]	3%	-2%	-7%
CCc1nc(Nc2cccc(F)c2)c2oc3ccccc3c2n1	1	11	-13%[46.1 µM]	9%[46.1 µM]	u	u
COc1ccc(CCNC(=O)Cc2cc(=O)[nH]c(=O)[nH]2)cc1OC	-4	10	x	x	23%	x
CCCOc1cccc(-c2cc(C(=O)NNC(=S)NCC)c3ccccc3n2)c1	25*	87*	0%	-7%	x	10µM*
O=C(O)/C=C/C(=O)c1ccc2c(c1)NC(=O)CO2	-2	-21	u	1%	3.3µM*	1.9µM*
NC1(c2ccccc2Cl)CCCCC1=O (stereo not drawn)	4	-7	x	x	x	x
CCOc1c(Cl)cnn(-c2ccc(C)cc2)c1=O	9	-4	9%	12%	0%	14%
O=c1oc2ccc3ccccc3c2cc1-c1nnc(Nc2cccc(F)c2)s1	x	x	x	-3%[46.1 µM]	x	x
C=CCNc1ncnc2c1cnn2-c1ccc(C)cc1C	25*	67*	x	x	6%	29%
Cc1nn(-c2ncc(C(F)(F)F)cc2Cl)c(=O)n1-c1cccc(F)c1	-2	-7	18%[46.1 µM]	10%	-22%	u
COc1ccc(OC)c(S(=O)(=O)NC2CC2)c1	-2	-3	x	x	25%	x
COc1ccc(/C=N/NC(=S)Nc2ccccc2[N+](=O)[O-])cc1O	60*	62*	u	23µM*	28%	131%
CC(C)Cn1c(N)c(C(=O)COC(=O)COc2cccc(C(F)(F)F)c2)c(=O)n(C)c1=O	-2	-5	x	x	5%	-11%
CN(C)CCCNc1nc(N)c([N+](=O)[O-])c(NC2CCCCC2)n1	1	-7	x	x	-28%	-20%
O=C1C2ON(c3ccccc3)C(c3ccncc3)C2C(=O)N1c1ccc(Br)cc1 (stereo not drawn)	-6	-21	-21%	2%	4%	-19%
COc1ccc(-c2onc3ccc(C(=O)/C=C/N(C)C)cc23)cc1	-3	-7	u	14%[46.1 µM]	u	10µM*
O=c1[nH]c(CS(=O)(=O)c2ccccc2)nc2ccccc12	-3	19	-2%[46.1 µM]	7%	x	19%
O=C(N/N=C/c1ccc(Br)s1)c1ccco1	55*	91*	u	u	-3%	-26%
CCCCN(CC)CCCNC(=O)c1cc2c(=O)n(CC)c3ccccc3c2s1	-6	-3	11µM*	-2%	-2%	-21%[0.00184 µM]
SMILES	Cycloheximide cs	Shiga inhibitor	MARV entry inh	Lassa entry inh	Pf growth 96h	Pf growth 48h
Fc1ccc(-n2nnnc2-c2cnc(-c3cccs3)nc2C(F)(F)F)cc1	-2	19	u	u	5.2µM*	u
O=c1cccc2n1Cc1cc3ccccc3nc1-2	39*	38*	1%	u	189%	181%
O=C(CCS(=O)(=O)c1ccccc1Cl)NC1CCCCCC1	x	x	u	21%	x	x
CC(C)Oc1ccc(/C=C(/NC(=O)c2ccccc2)C(=O)NC(Cc2ccccc2)C(=O)O)cc1 (stereo not drawn)	-3	-2	-11%[46.1 µM]	x	1%	24%
N#Cc1ccccc1S(=O)(=O)N1CCN(c2ccc(S(=O)(=O)N3CCOCC3)cn2)CC1	5	18	4%	23%	108%	x
O=C(Nc1ccc(F)c(Cl)c1)c1cccnc1	14*	7	u	u	3%	52%
Fc1ccc(-n2c(-c3ccco3)nc3nc4ccccc4nc32)cc1	-5	-11	11%	3%	u	6%
Cc1ccc(S(=O)(=O)N2CCC(=O)N(CCOCc3cccc(F)c3)CC2)cc1	-5	-16	24%	u	-24%	13%
